In the library only some 10% were active in any assay of this set; here they are far more common.
SW480 rereplic – DNA re-replication induction in SW480 cells. SW480 DNA re-replication, Hoechst DNA content imaging, 48 h. Potency, µM (doses to about 46.1 µM), hits mostly activators. actives 1.8% (n = 340,000); also: nearly all actives have a fitted effect of over 55% in size
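250 cells/well; 23 nL cpd via pin tool; 48 hr, 37 C, 5% CO2; Hoechst 40 min; imager read of total nuclear intensity, ex 405/em 500-530 nm.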
MCF10A rereplic – DNA re-replication induction in MCF 10a cells; AID 624296; MCF 10A DNA re-replication, Hoechst nuclear intensity, 48 h; Potency, µM (titrated, usually from 46.1 µM), most hits filed as activators; actives 2.9% (n = 350,000); also: nearly all actives have a fitted effect of over 50% in size
ELG1 repair inh – blocks ELG1-dependent DNA repair in HEK293T cells; HEK293T ELG1-luciferase reporter, luminescence, 16 h; DNA damage induced by 5-fluorouridine; Potency, µM (highest dose often 46.1 µM), actives largely listed as inhibitors; actives 2.3% (n = 330,000); AID 504467; also: nearly all actives have a fitted effect of over 55% in size
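Overnight (16 hr) co-exposure of 2,000 cells/well to 5-fluorouridine and compound at 37 °C preceded detection. Luciferase was quantified via ONE-Glo luminescence; loss of signal denotes inhibition.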
VP16 counter – counter-screen for ROR gamma inhibitors: Gal4-VP16 reporter; Drosophila S2 Gal4-VP16 UAS-luciferase, luminescence, 20 h; Potency, µM (highest dose often 53.6 µM), most hits filed as inhibitors; actives 3.5% (n = 310,000); AID 2546;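 also: Gal4-VP16 expression switched on by copper sulfate through the metallothionein promoter; nearly all actives have a fitted effect of over 50% in size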
RORgamma inh – inhibitors of mouse ROR gamma transcriptional activity; Drosophila S2 Gal4-RORgamma UAS-luciferase reporter, 20 h; Potency, µM (top dose mostly 53.6 µM), actives largely listed as inhibitors; P51450; actives 5.4% (n = 310,000); also: nearly all actives have a fitted effect of over 60% in size
Target sequence (P51450 whole entry, looked up, the tested form may be a part): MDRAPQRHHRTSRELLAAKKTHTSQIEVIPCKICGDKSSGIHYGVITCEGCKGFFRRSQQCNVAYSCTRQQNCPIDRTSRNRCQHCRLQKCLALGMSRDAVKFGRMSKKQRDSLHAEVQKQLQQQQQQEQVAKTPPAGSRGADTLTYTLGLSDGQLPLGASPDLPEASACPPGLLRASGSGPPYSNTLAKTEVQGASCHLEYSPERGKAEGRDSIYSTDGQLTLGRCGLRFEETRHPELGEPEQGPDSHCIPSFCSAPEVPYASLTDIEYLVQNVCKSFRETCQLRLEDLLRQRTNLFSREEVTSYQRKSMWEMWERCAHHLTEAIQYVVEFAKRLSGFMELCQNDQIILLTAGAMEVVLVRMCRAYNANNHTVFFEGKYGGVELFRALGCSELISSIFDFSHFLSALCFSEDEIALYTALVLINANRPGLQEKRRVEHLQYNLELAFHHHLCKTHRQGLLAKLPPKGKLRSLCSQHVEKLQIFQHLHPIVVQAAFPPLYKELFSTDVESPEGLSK
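Read-out: Photinus luciferase luminescence; inhibitors lower reporter signal. Insect Schneider cells with Gal4-ROR gamma fusion under metallothionein promoter, UAS reporter; 700 uM final copper sulfate induction, 20 hr, ambient temperature.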
Large screens that a line does not name were inactive. Calls follow the shape of the dose curve; as a rule, active = well fitted curve in the direction sought with a large enough effect; inconclusive = small, poorly fitted or top-dose-only effect, or another doubt; inactive = no such curve, though single readings can be large; an effect the other way counts as inactive or inconclusive.

COc1cccc(N2CCN(C(=O)c3ccc(CS(=O)Cc4ccccc4Cl)o3)CC2)c1 (stereo unspecified)	ELG1 repair inh inconclusive
O=C(O)COc1ccc2occ(C(=O)c3ccccc3)c2c1	none
Cc1ccccc1Nc1c(-c2ccccn2)nc2ccccn12	MCF10A rereplic inconclusive
COc1cccc(NC(=S)N2CCN(C(c3ccccc3)c3ccccc3)CC2)c1	VP16 counter 8.9µM, RORgamma inh 4.5µM
CCC(C)(C)n1nnnc1C(c1cc2cc(C)cc(C)c2[nH]c1=O)N1CCCC1 (stereo unspecified)	MCF10A rereplic inconclusive, ELG1 repair inh 14.6µM
CCOc1ccc(CN2CCN(c3ncnc4scc(-c5ccccc5)c34)CC2)cc1	none
CC(Oc1cccc(Cl)c1)C(=O)Nc1cc(Cl)ccc1N1CCOCC1 (stereo unspecified)	SW480 rereplic 9.2µM, MCF10A rereplic inconclusive, ELG1 repair inh inconclusive (no result: VP16 counter, RORgamma inh)
Cc1ccccc1NC(=S)NCc1cccn1C	VP16 counter inconclusive, RORgamma inh inconclusive
COc1ccc(-n2nnc3c(SCC(=O)N4CCCc5ccccc54)ncnc32)cc1	SW480 rereplic 12µM (no result: ELG1 repair inh, VP16 counter, RORgamma inh)
CCOC(=O)C1=C(C)n2c(s/c(=C/c3cccc([N+](=O)[O-])c3)c2=O)=NC1c1ccc(O)c(OC)c1 (stereo unspecified)	SW480 rereplic inconclusive, MCF10A rereplic 16µM, ELG1 repair inh inconclusive
Cc1nn(-c2ccccc2)nc1C(=O)Nc1nnc(C(F)(F)F)s1	MCF10A rereplic inconclusive, ELG1 repair inh 14.6µM
COc1ccc2nc(NC(=O)c3cccc(-c4cc5ccccc5oc4=O)c3)sc2c1	SW480 rereplic inconclusive, MCF10A rereplic inconclusive, VP16 counter 10µM, RORgamma inh 10µM
Cc1ccc(O)c(NC(=O)c2cc([N+](=O)[O-])ccc2Cl)c1	MCF10A rereplic inconclusive, ELG1 repair inh inconclusive, VP16 counter inconclusive
Cc1ccc([C@@H]2CC=C(C(=O)O)[C@H](c3cccc(Cl)c3)N2S(=O)(=O)c2ccccc2C)cc1	MCF10A rereplic inconclusive (no result: VP16 counter, RORgamma inh)
O=C(NC(=S)Nc1ccccc1N1CCCC1)c1cccc(F)c1	VP16 counter 7.9µM, RORgamma inh 3.2µM
Cc1cc(C)c(C(=O)NC2CC(C)(C)Cc3c2cnn3-c2ccccc2)o1 (stereo unspecified)	none
CSC(=Nc1ccccc1)C(C#N)c1nc2ccccc2[nH]1 (stereo unspecified)	RORgamma inh 5.6µM
O=C(NC(=S)Nc1ccc(N2CCOCC2)cc1)c1cccc(Cl)c1	MCF10A rereplic inconclusive, ELG1 repair inh inconclusive, VP16 counter 11µM, RORgamma inh 2.5µM
COc1ccc(S(=O)(=O)N(C)C)cc1NC(=O)Cc1c[nH]c2ccccc12	SW480 rereplic 3.7µM, ELG1 repair inh inconclusive
CCCNC(=O)c1ccccc1NC(=O)C1=CSCCO1	none
COc1ccc(N2CCN(C(=O)CCc3ccc(S(=O)(=O)NCC(C)C)cc3)CC2)cc1	ELG1 repair inh inconclusive, VP16 counter inconclusive, RORgamma inh inconclusive
O=C(/C=C/c1cccs1)Nc1ccc(Br)cn1	SW480 rereplic inconclusive, MCF10A rereplic inconclusive, ELG1 repair inh inconclusive
CCCOc1ccc2oc(=O)c3c(c2c1)CCCN3C(=O)CN(C)Cc1ccccc1	ELG1 repair inh inconclusive
COC(=O)C1=C(C)N(Cc2ccc(OC)cc2)C(=O)C1	VP16 counter inconclusive, RORgamma inh inconclusive
CCN(C(C)=O)c1cnc(C=NNC(N)=S)c2ccccc12	SW480 rereplic 10µM, MCF10A rereplic 4.6µM (no result: ELG1 repair inh, VP16 counter, RORgamma inh)
O=C(NC(=S)Nc1cc([N+](=O)[O-])ccc1O)c1cccnc1	ELG1 repair inh inconclusive, VP16 counter 13µM, RORgamma inh 2µM
O=C(C1CCCN(S(=O)(=O)c2cccc3nonc23)C1)N1CCN(c2ccccc2Cl)CC1 (stereo unspecified)	SW480 rereplic inconclusive, MCF10A rereplic inconclusive, ELG1 repair inh 23µM
CCOc1ccccc1CNC(=O)c1nn(C)c2c1CS(=O)(=O)c1ccccc1-2	MCF10A rereplic inconclusive, ELG1 repair inh 16µM
CCOc1ccc(CCNC(=O)C(C)n2nc(C)c3c(C)n(-c4ccccc4)nc3c2=O)cc1 (stereo unspecified)	RORgamma inh inconclusive
COc1ccc(C=CC(=O)c2ccc([N+](=O)[O-])cc2)cc1	none (no result: ELG1 repair inh, VP16 counter, RORgamma inh)
COc1ccc(-c2nnc(NC(=O)C3CC3)o2)cc1	ELG1 repair inh inconclusive, VP16 counter 10µM, RORgamma inh 5µM
